The full data set covers some 7,900 targets. This sample favours those with a hit. About 0.6% of all pairs of compound and target were hits.
Legend:
Experiment in all cases: log2 fold change, soluble protein after heating vs DMSO (PISA); higher = thermal stabilisation; K562 cells, 10 uM, 30 min; active = over 0.2 and 3.5 SD of the protein, either way, in both replicates (recomputed)
[1] = compound: CS(=O)(=O)c1ccc(-c2cnc(N)c(C(=O)Nc3ccccc3)n2)cc1
Method in brief: (§1)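 Thermal stability values are relative to control samples and come from duplicates. They are expressed as log2 fold changes. For measurement, K562 cells (2×10^6 cells/mL) received 10 μM compound for 30 min, and aliquots were heated for 3 min over 48°C-58°C, pooled, and extracted at 4°C in PBS with 0.5% NP-40. Soluble protein, the supernatant after 21,000xg for 90 min, was quantified by TMTpro 16plex LC-MS/MS with equalised channel sums.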

crizotinib = compound: C[C@@H](Oc1cc(-c2cnn(C3CCNCC3)c2)cnc1N)c1c(Cl)ccc(F)c1Cl [crizotinib]
Method in brief: as §1

[2] = compound: C[C@@H]1COCCN1C2=NC(=NC(=C2)C3(CC3)S(=O)(=O)C)C4=C5C=CNC5=CC=C4
Method in brief: as §1

[3] = compound: C[C@H](C1=CC=C(C=C1)C(=O)NC2=C3C=CNC3=NC=C2)N
Method in brief: as §1

duvelisib = compound: C[C@H](Nc1ncnc2nc[nH]c12)c1cc2cccc(Cl)c2c(=O)n1-c1ccccc1 [duvelisib]
Method in brief: as §1

gandotinib = compound: Cc1cc(Nc2cc(CN3CCOCC3)c3nc(C)c(Cc4ccc(Cl)cc4F)n3n2)n[nH]1 [gandotinib]
Method in brief: as §1

tozasertib = compound: Cc1cc(Nc2cc(N3CCN(C)CC3)nc(Sc3ccc(NC(=O)C4CC4)cc3)n2)n[nH]1 [tozasertib]
Method in brief: as §1

[4] = compound: Cc1cc(SCc2sc(-c3ccc(C(F)(F)F)cc3)nc2C)ccc1OCC(=O)O
Method in brief: as §1

doramapimod = compound: Cc1ccc(-n2nc(C(C)(C)C)cc2NC(=O)Nc2ccc(OCCN3CCOCC3)c3ccccc23)cc1 [doramapimod]
Method in brief: as §1

ispinesib = compound: Cc1ccc(C(=O)N(CCCN)[C@@H](c2nc3cc(Cl)ccc3c(=O)n2Cc2ccccc2)C(C)C)cc1 [ispinesib]
Method in brief: as §1

bafetinib = compound: Cc1ccc(NC(=O)c2ccc(CN3CC[C@H](N(C)C)C3)c(C(F)(F)F)c2)cc1Nc1nccc(-c2cncnc2)n1 [bafetinib]
Method in brief: as §1

[5] = compound: Cc1cccc(CC(=O)N2CCc3c2ccc(-c2cn(C)c4ncnc(N)c24)c3F)n1
Method in brief: as §1

nilotinib = compound: Cc1cn(-c2cc(NC(=O)c3ccc(C)c(Nc4nccc(-c5cccnc5)n4)c3)cc(C(F)(F)F)c2)cn1 [nilotinib]
Method in brief: as §1

[6] = compound: Cc1nc(Nc2n[nH]c3c2CN(C(=O)N[C@H](CN(C)C)c2ccccc2)C3(C)C)c2sccc2n1
Method in brief: as §1

dasatinib = compound: Cc1nc(Nc2ncc(C(=O)Nc3c(C)cccc3Cl)s2)cc(N2CCN(CCO)CC2)n1 [dasatinib]
Method in brief: as §1

[7] = compound: Cc1ncc(-c2ccnc(Nc3ccc(S(C)(=O)=O)cc3)n2)n1C(C)C
Method in brief: as §1

[8] = compound: Cn1cc(-c2ccc3c(c2)CCN3C(=O)Cc2cccc(C(F)(F)F)c2)c2c(N)ncnc21
Method in brief: as §1

[9] = compound: Cn1cc(-c2ccc3nnc(C(F)(F)c4ccc5ncccc5c4)n3n2)cn1
Method in brief: as §1

tipifarnib = compound: Cn1cncc1[C@@](N)(c1ccc(Cl)cc1)c1ccc2c(c1)c(-c1cccc(Cl)c1)cc(=O)n2C [tipifarnib]
Method in brief: as §1

mubritinib = compound: FC(F)(F)c1ccc(/C=C/c2nc(COc3ccc(CCCCn4ccnn4)cc3)co2)cc1 [mubritinib]
Method in brief: as §1

Measured: log2 fold change

PPP2R5C isoform 5 (UniProt Q13362)
inactive: [1] -0.054 | crizotinib -0.071 | [2] 0.023 | [3] -0.05 | duvelisib 0.009 | gandotinib -0.024 | tozasertib -0.019 | [4] 0.069 | doramapimod -0.043 | ispinesib 0.007 | bafetinib -0.024 | [5] 0.005 | nilotinib -0.168 | [6] -0.026 | dasatinib -0.227 | [7] 0.026 | [8] 0.031 | [9] -0.06 | tipifarnib -0.099 | mubritinib 0.042

PPT1 (UniProt P50897)
inactive: [1] 0.022 | [2] -0.008 | [3] -0.029 | duvelisib 0.023 | gandotinib -0.018 | tozasertib -0.012 | [4] 0.023 | doramapimod -0.004 | [5] 0.011 | nilotinib 0.021 | [6] 0.02 | dasatinib 0 | [7] -0.001 | [8] 0.006 | [9] 0.019 | tipifarnib 0.025 | mubritinib 0.027
active: crizotinib -0.57 | ispinesib -0.394 | bafetinib -0.742

PRPF4B (UniProt Q13523)
Chain of UniProt Q13523 (Q13523 whole entry, looked up): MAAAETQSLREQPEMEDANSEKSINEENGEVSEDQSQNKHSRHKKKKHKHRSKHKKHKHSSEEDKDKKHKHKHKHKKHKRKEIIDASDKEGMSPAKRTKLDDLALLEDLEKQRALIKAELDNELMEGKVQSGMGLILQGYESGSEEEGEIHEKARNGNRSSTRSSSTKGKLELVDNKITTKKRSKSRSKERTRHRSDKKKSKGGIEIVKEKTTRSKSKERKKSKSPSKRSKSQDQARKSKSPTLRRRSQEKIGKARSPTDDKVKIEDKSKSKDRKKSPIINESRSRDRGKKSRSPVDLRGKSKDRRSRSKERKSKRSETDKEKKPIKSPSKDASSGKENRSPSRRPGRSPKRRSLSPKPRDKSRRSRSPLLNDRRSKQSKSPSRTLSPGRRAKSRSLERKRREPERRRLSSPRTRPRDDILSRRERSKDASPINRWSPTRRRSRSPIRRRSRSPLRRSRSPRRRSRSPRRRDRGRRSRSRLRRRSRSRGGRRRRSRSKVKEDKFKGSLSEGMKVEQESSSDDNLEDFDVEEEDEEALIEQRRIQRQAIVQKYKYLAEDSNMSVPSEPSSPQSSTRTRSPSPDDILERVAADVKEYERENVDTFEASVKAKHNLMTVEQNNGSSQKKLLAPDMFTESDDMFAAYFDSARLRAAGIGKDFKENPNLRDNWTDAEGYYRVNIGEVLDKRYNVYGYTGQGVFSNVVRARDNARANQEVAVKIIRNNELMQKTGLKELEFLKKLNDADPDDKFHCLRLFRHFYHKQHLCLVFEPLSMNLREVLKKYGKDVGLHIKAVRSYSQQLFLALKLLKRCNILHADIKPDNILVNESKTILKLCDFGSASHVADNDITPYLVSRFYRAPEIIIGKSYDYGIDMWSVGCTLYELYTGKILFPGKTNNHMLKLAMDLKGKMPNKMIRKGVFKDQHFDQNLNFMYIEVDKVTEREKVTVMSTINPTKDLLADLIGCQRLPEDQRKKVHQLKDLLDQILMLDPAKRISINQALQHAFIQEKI
inactive: [1] 0.024 | crizotinib -0.006 | [2] -0.025 | [3] -0.089 | duvelisib -0.081 | gandotinib 0.007 | tozasertib 0.062 | [4] 0.01 | doramapimod 0.044 | ispinesib 0.082 | bafetinib 0.188 | [5] -0.096 | nilotinib 0.153 | dasatinib 0.081 | [7] -0.163 | [8] 0.005 | [9] -0.056 | tipifarnib 0.117 | mubritinib 0.069
active: [6] -0.626

PCNT (UniProt O95613)
inactive: [1] 0.119 | crizotinib 0.023 | [2] 0.09 | [3] 0.153 | duvelisib -0.003 | gandotinib 0.06 | tozasertib 0.032 | [4] -0.006 | doramapimod -0.023 | ispinesib -0.099 | bafetinib -0.227 | [5] -0.324 | nilotinib -0.117 | [6] 0.045 | dasatinib 0.085 | [7] -0.002 | [8] -0.076 | [9] 0.107 | tipifarnib 0.127 | mubritinib -0.004

PPID (UniProt Q08752)
inactive: [1] 0.055 | crizotinib -0.102 | [2] 0.046 | [3] 0.071 | duvelisib -0.024 | gandotinib -0.145 | tozasertib 0.043 | [4] 0.088 | doramapimod 0.007 | ispinesib -0.08 | bafetinib 0.015 | [5] 0.075 | nilotinib -0.113 | [6] -0.13 | dasatinib -0.206 | [7] 0.062 | [8] 0.023 | [9] 0.076 | tipifarnib -0.148 | mubritinib -0.005

PDE4DIP isoform 4 (UniProt Q5VU43)
Chain of UniProt Q5VU43 (Q5VU43 whole entry, looked up): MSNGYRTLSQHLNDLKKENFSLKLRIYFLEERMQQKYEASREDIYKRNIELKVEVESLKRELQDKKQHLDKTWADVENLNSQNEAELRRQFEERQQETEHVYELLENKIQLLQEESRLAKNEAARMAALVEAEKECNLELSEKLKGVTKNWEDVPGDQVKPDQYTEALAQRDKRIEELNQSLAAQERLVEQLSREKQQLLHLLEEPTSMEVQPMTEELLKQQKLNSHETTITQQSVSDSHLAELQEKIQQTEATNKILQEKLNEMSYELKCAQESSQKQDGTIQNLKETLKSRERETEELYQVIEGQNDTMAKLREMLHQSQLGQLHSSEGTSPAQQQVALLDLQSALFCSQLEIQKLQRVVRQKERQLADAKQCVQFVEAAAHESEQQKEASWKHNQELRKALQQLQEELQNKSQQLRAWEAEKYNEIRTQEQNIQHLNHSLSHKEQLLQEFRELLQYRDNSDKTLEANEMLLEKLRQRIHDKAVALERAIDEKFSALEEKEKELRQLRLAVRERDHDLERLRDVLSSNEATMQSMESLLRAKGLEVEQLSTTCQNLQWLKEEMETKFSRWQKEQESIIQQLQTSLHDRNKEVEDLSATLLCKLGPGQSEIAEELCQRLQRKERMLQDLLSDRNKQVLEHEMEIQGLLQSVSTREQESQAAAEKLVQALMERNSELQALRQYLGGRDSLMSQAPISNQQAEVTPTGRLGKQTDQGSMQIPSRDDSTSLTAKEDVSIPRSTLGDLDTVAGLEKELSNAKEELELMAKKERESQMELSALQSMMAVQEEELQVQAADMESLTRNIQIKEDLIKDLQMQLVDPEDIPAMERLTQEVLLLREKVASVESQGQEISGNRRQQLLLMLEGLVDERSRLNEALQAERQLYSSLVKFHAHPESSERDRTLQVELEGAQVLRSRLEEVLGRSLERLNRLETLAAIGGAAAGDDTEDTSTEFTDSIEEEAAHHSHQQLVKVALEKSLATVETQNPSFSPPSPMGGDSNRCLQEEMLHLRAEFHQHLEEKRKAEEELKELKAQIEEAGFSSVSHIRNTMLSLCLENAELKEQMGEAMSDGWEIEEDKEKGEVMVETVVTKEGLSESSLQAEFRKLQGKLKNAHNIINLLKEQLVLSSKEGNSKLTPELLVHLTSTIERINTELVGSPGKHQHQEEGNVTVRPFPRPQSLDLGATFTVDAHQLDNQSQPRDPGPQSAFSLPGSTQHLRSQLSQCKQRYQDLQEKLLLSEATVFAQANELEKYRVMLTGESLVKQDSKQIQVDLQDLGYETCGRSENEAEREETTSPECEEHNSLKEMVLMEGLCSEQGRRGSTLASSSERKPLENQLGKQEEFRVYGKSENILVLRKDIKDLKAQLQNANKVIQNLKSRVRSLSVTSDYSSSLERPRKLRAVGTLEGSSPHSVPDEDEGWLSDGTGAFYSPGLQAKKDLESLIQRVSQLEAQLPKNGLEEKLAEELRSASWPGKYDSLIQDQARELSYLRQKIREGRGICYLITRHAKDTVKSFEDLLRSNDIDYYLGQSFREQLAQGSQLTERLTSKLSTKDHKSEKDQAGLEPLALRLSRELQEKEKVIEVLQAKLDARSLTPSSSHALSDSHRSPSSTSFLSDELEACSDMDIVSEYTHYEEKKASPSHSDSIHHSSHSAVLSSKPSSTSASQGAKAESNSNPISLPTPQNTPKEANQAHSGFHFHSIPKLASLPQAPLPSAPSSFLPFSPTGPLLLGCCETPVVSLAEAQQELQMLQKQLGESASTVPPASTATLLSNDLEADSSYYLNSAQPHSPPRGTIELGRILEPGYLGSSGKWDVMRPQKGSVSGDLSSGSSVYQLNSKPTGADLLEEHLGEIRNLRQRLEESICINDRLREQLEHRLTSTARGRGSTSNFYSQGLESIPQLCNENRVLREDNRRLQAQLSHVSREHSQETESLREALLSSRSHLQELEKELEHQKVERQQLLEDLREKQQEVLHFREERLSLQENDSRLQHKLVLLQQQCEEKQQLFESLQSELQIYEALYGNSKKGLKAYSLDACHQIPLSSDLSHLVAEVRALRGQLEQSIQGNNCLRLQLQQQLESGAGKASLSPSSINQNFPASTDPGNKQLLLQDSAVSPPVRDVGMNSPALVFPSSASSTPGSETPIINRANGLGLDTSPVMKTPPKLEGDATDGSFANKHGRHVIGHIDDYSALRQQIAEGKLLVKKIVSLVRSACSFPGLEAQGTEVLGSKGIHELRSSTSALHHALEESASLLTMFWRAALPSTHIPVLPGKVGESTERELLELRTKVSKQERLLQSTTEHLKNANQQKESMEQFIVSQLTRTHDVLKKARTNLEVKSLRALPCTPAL
inactive: [1] -0.007 | crizotinib 0.02 | [2] 0.134 | [3] -0.002 | duvelisib 0.072 | gandotinib 0.106 | tozasertib -0.011 | [4] 0.008 | doramapimod 0.01 | ispinesib -0.073 | bafetinib 0.022 | [5] -0.071 | nilotinib -0.054 | [6] -0.113 | dasatinib 0.037 | [7] -0.027 | [8] 0.021 | [9] 0.021 | tipifarnib 0.038 | mubritinib 0.022

PPP2R5E (UniProt Q16537)
inactive: [1] -0.024 | crizotinib -0.15 | [2] 0.037 | [3] 0.105 | duvelisib 0.078 | gandotinib 0.167 | tozasertib -0.072 | [4] 0.015 | doramapimod -0.01 | ispinesib -0.024 | bafetinib -0.023 | [5] -0.058 | nilotinib -0.11 | [6] 0.057 | dasatinib -0.074 | [7] -0.059 | [8] -0.049 | [9] -0.037 | tipifarnib -0.159 | mubritinib 0.018

QRSL1 (UniProt Q9H0R6)
inactive: [1] 0.046 | crizotinib -0.04 | [3] -0.023 | duvelisib 0.033 | gandotinib 0.082 | tozasertib -0.025 | [4] 0.024 | doramapimod -0.015 | ispinesib -0.049 | bafetinib -0.036 | [5] 0.048 | nilotinib -0.041 | [6] -0.028 | dasatinib -0.171 | [7] 0.045 | [8] 0.037 | [9] 0.024 | tipifarnib 0.002 | mubritinib -0.102
active: [2] 0.212

PRKD2 isoform 3 (UniProt Q9BZL6)
Chain of UniProt Q9BZL6 (Q9BZL6 whole entry, looked up): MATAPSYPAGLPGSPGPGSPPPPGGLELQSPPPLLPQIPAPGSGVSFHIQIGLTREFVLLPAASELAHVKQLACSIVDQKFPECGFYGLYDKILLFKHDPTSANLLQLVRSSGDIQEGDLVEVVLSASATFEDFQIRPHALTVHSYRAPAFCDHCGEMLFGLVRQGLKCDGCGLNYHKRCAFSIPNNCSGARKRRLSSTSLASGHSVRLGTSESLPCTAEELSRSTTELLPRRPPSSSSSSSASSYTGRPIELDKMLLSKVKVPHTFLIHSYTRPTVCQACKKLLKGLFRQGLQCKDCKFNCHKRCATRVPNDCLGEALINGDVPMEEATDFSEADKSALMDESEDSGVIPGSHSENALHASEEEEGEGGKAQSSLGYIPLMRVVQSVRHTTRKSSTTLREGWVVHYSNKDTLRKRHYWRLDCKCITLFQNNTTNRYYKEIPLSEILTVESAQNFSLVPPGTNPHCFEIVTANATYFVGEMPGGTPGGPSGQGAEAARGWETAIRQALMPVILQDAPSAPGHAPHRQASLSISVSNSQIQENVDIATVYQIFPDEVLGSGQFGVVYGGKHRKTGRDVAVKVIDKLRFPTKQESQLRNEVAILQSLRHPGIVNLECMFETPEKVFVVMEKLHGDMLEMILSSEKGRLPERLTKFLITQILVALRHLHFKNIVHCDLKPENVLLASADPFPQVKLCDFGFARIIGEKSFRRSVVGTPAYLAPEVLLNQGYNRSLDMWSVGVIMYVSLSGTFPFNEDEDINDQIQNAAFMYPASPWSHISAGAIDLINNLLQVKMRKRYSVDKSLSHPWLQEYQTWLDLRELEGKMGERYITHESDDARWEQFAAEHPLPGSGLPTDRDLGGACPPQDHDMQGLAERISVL
inactive: [1] -0.275 | crizotinib -0.39 | [2] 0.108 | [3] -0.111 | duvelisib 0.066 | gandotinib 0.017 | tozasertib 0.048 | [4] -0.014 | doramapimod 0.023 | ispinesib -0.129 | bafetinib -0.16 | [5] 0.045 | nilotinib -0.204 | dasatinib -0.139 | [7] -0.145 | [8] 0.057 | [9] 0.045 | tipifarnib -0.123 | mubritinib 0.099
active: [6] -0.698

PRPF3 (UniProt O43395)
inactive: [1] 0.009 | crizotinib -0.025 | [2] 0.114 | [3] 0.193 | duvelisib 0.053 | gandotinib -0.067 | tozasertib 0.007 | [4] 0.174 | doramapimod -0.024 | ispinesib 0.025 | bafetinib 0.048 | [5] 0.072 | nilotinib -0.044 | [6] -0.201 | dasatinib -0.114 | [7] -0.152 | [8] -0.149 | [9] 0.018 | tipifarnib -0.011 | mubritinib 0.118

PRUNE1 (UniProt Q86TP1)
inactive: [1] -0.011 | crizotinib -0.064 | [2] -0.002 | [3] -0.026 | duvelisib -0.047 | gandotinib -0.071 | tozasertib 0.097 | [4] 0.056 | doramapimod 0.008 | ispinesib -0.018 | bafetinib -0.037 | [5] 0.045 | nilotinib -0.051 | [6] -0.054 | dasatinib -0.178 | [7] 0.082 | [8] -0.045 | [9] -0.045 | tipifarnib -0.122 | mubritinib -0.056

PEX16 isoform 2 (UniProt Q9Y5Y5)
inactive: [1] -0.001 | crizotinib -0.142 | [2] 0.052 | [3] -0.072 | duvelisib 0.096 | gandotinib -0.104 | tozasertib 0.018 | [4] 0.057 | doramapimod 0.106 | ispinesib -0.23 | bafetinib -0.202 | [5] 0.016 | nilotinib -0.067 | [6] 0.006 | dasatinib 0.004 | [7] -0.006 | [8] 0.079 | [9] 0.079 | tipifarnib -0.067 | mubritinib 0.174

PTDSS1 (UniProt P48651)
inactive: [1] -0.029 | crizotinib -0.141 | [2] -0.05 | [3] 0.209 | duvelisib -0.225 | gandotinib -0.039 | tozasertib -0.048 | [4] 0.105 | doramapimod 0.151 | ispinesib -0.326 | bafetinib -0.125 | [5] 0.092 | nilotinib -0.166 | [6] 0.084 | dasatinib -0.002 | [7] 0.017 | [8] -0.089 | [9] 0.042 | tipifarnib 0.018 | mubritinib -0.074

PIP4K2C (UniProt Q8TBX8)
Chain of UniProt Q8TBX8 (Q8TBX8 whole entry, looked up): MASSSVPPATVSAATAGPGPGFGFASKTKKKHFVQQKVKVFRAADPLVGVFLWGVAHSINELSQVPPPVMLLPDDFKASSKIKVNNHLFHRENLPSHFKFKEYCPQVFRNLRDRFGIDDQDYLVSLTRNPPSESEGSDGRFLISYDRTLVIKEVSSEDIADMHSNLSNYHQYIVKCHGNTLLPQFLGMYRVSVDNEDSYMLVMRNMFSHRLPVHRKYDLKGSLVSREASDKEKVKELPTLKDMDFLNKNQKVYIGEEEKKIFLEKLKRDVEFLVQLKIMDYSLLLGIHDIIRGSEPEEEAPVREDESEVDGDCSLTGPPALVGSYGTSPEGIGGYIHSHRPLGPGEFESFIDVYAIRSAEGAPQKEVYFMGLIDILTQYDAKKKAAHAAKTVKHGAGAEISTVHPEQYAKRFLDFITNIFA
active: [1] 1.06 | [7] 1.25
inactive: crizotinib -0.058 | [2] 0.042 | [3] 0.063 | duvelisib 0.047 | gandotinib 0.033 | tozasertib 0.018 | [4] 0.057 | doramapimod -0.044 | ispinesib 0.009 | bafetinib 0.663 | [5] -0.112 | nilotinib 0.354 | [6] 0.053 | dasatinib -0.042 | [8] 0.144 | [9] 0.568 | tipifarnib -0.07 | mubritinib -0.084

PSMD7 (UniProt P51665)
Chain of UniProt P51665 (P51665 whole entry, looked up): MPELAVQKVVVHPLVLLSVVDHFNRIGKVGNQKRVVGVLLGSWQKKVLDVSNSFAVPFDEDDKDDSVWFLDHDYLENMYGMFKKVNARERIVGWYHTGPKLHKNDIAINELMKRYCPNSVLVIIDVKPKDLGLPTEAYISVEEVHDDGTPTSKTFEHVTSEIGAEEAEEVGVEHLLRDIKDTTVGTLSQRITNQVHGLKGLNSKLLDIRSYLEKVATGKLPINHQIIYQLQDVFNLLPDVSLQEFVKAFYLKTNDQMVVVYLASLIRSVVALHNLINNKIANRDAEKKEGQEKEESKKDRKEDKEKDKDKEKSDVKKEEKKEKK
inactive: [1] 0.077 | crizotinib -0.001 | [2] -0.053 | [3] 0.072 | duvelisib -0.073 | gandotinib 0.078 | tozasertib 0.003 | [4] -0.003 | doramapimod 0.069 | ispinesib 0.018 | bafetinib 0.075 | [5] 0.009 | nilotinib 0.014 | [6] 0.065 | dasatinib 0.054 | [7] -0.033 | [8] -0.116 | [9] -0.01 | tipifarnib 0.079 | mubritinib 0.019
